# NS1 function inh: inhibitors of influenza NS1 protein function | Potency, µM (series often up to 46.1 µM), inactives show top-dose activity, positive = more growth | 270,000 tested, 0.4% active | AID 2326; calls by dose curve; further: actives are rising curves; nearly all actives have a fitted effect of over 50% in size
#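 OD600 was taken as the measure of yeast growth restored by compound in an NS1-expressing S. cerevisiae strain. Cells had been washed out of glucose medium and diluted 1:100 into galactose -URA medium, pH 6.0.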
# AMA1 RON2 block: disrupts binding of P. falciparum AMA1 to RON2; 360,000 tested, 0.2% active; AlphaScreen AMA1-biotinylated RON2 peptide binding; AID 720542; Potency, µM (highest dose often 58.2 µM), for inactives: top-dose activity change, negative = inhibition, usual class: inhibitors;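 further: 0% = vehicle wells and -100% = peptide control; nearly all actives have a fitted effect of over 45% in size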
#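 AMA1 (3D7) with his tag at 25 nM final met compounds first, then biotinylated RON2 peptide at 25 nM; detection used donor plus acceptor beads, 10 µg/mL apiece, read by AlphaScreen after 30 min at room temperature.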
# Pf growth 96h: P. falciparum growth inhibition at 96 hours; P. falciparum luciferase reporter growth, 96 h; Potency, µM (series often up to 28.7 µM), inactives show top-dose activity change, negative = inhibition, actives largely listed as inhibitors; 320,000 tested, 6.9% active; AID 504834; further: on the % scale 0 is the no-effect control and ±100 the full control effect
#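 Compounds incubated with erythrocytes infected by luciferase-expressing P. falciparum (2% hematocrit, 0.05% parasitemia final) for 96 hours, 37 C in 5% CO2. Growth inhibition scored as decreased luciferase luminescence.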
# HCV inh: blocks hepatitis C virus | Potency, µM (titrated, usually from 41.8 µM), inactives show at the top dose activity change, negative = inhibition, hits mostly inhibitors | 340,000 tested, 3.4% active | Huh7.5.1 HCVcc-Cre infection, luciferase reporter, 44 h; further: on the % scale 0 is the no-effect control and ±100 the full control effect
#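 Luciferase read-out (15 sec integration) after a 15 min room-temperature substrate step quantifies HCVcc-Cre infection. Cells, 1,000 per well, had compound added 4 h post-plating, then virus at ~0.5 moi, and were cultured 44 h.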
# SARS PLpro yeast: blocks SARS-CoV papain-like protease in a yeast assay. AID 485353. 330,000 tested, 0.19% active. Potency, µM (series often up to 32.9 µM), for inactives: at the top dose activity, positive = growth rescue, most hits filed as activators. S. cerevisiae expressing SARS-CoV PLpro, growth rescue; calls by dose curve; further: 0% is about no effect; nearly all actives have a fitted effect of over 55% in size
# Pf growth 48h: inhibits P. falciparum growth in the first generation, 48 h. P. falciparum luciferase growth in erythrocytes, 48 h. Potency, µM (doses to about 28.7 µM), inactives show at the top dose activity change, negative = inhibition, most hits filed as inhibitors. 310,000 tested, 5.9% active. AID 504832; further: on the % scale 0 is the no-effect control and ±100 the full control effect
#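 Firefly luciferase activity from engineered P. falciparum reports growth; inhibitors lower the luminescent signal. Cultures contained 2% hematocrit erythrocytes at 0.1% final parasitemia.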
# * hit, by the source's call; ? = inconclusive; . = not tested or not shown; ! = not confirmed by another sample; [ ] = remark or other dose. Only some compounds are listed: those with a hit (about 12% of all), similar ones and a draw of the others. Unless noted, the call rests on the fitted dose curve; in most records, active means well fitted curve in the direction sought with a large enough effect; inconclusive means small, poorly fitted or top-dose-only effect, or another doubt; inactive means no such curve, though single readings can be large; an effect the other way counts as inactive or inconclusive. Potency means the concentration at half of the fitted maximal effect.
SMILES,NS1 function inh,AMA1 RON2 block,Pf growth 96h,HCV inh,SARS PLpro yeast,Pf growth 48h
CCN(CC)CCNC(=S)Nc1ccc2nc(N3CCOCC3)cc(C)c2c1,3%,4%,-15%,?,0%,20%[0.00184 µM]
C=CCN=C1N[C@@H](c2cccc(C(F)(F)F)c2)C(C(=O)OC)=C(C)N1CC,13%,6%,3.3µM*,-28%,-4%,10µM*!
CCC1CN(C(=O)N2CCC(C(=O)NCCc3ccccc3OC)CC2)c2ccccc2O1 (stereo unspecified),-11%,16%,?,?,-2%,?
CCN1C(=O)[C@@H]2[C@@H](c3ccc(-c4ccc5c(c4)OCO5)c(OC)c3)N3CCCC[C@@]3(C(=O)OC)[C@@H]2C1=O,.,-6%,12µM*,0%,8%,4.7µM*
COc1ccc2c(C)cc3n[nH]c(=S)n3c2c1,1%,75%,56%,0%,-2%,5%
Cc1ccc(S(=O)(=O)c2ccc(C)cc2)cc1,5%,4%,24%,24%,2%,.
Cc1ccc(C)c(S(=O)(=O)N2CCCCC2CCNC(=O)C(=O)NCc2ccco2)c1 (stereo unspecified),.,-7%,?,11µM*,0%,?
O=S(=O)(NCc1ccc(F)cc1)c1ccc(Br)cc1Br,.,-2%,38%,11%,0%,2%
CNc1nnc(-c2cc3ccccc3oc2=O)s1,-19%,-1%,-1%,-16%,-8%,45%
COc1ccc(NC(=O)C2CCCN(C(=O)Nc3ccc(OC)cc3)C2)cc1 (stereo unspecified),4%,12%,10µM*,-12%,-2%,22%
Cc1csc(NC(=O)c2cccn2C)n1,6%,-9%,317%,1%,-7%,281%
COc1ccc(C(=O)Nc2ccc(NC(=O)C3CC3)nc2)cc1,-3%,15%,10µM*,3%,4%,9%
Cc1cccc(N(Cc2ccccc2F)S(C)(=O)=O)c1,1%,-6%,9.3µM*,1%,-2%,-18%
CS(=O)(=O)N1CCN(Cc2ccc(C(F)(F)F)cc2)CC1,-104%,-23%,9.3µM*,-2%,0%,.
Cc1cccc(-n2ccnc2CN2CCN(C3CCCC3)C(CCO)C2)c1 (stereo unspecified),4%,-2%,6.6µM*,15%,1%,-14%
O=C(NC(=S)N1CCOCC1)c1cn(-c2ccccc2)nc1-c1ccc(F)cc1,.,73%[11.6 µM],12µM*,0%,-5%,?
COc1cc([N+](=O)[O-])ccc1NC(=O)NCC1CCN(Cc2ccc(Cl)cc2)CC1,4%,-3%,?,13µM*,-1%,?
CCCCC(=O)NC(c1ccccc1Cl)c1c(O)ccc2ccccc12 (stereo unspecified),11%,19%,62%,-4%,16%,10µM*
C[C@]12c3[nH]c4cc(-c5ccco5)ccc4c3CCN1C(=O)[C@@H](CC(=O)NCc1ccco1)C[C@@H]2C(=O)N1CCOCC1,.,-26%,.,-10%[8.37 µM],-9%,.
Cc1cc(-c2ccccc2)n2ncnc2n1,-67%,-11%,0%,-12%,2%,7%
O=C(N/N=C/c1ccccn1)c1cccc(S(=O)(=O)Nc2ccccc2Cl)c1,-5%,85%,12%,-21%,0%,?
CC(=O)Nc1ccc(CN2CCCC(C(=O)c3ccc(C(F)(F)F)cc3)C2)cc1 (stereo unspecified),-2%,-10%,15%,?,0%,?
OCCC1CN(CC#Cc2ccccc2)CCN1Cc1ccccc1F (stereo unspecified),0%,-10%,12µM*,20%,5%,-11%
Cc1ccccc1NC(=O)CSc1nc(N)c(C#N)c(-c2cccs2)c1C#N,-28%,-6%,?,-2%,0%,?
COc1ccc(NC(=O)/C(C#N)=C/c2ccc(Sc3nncn3C)c([N+](=O)[O-])c2)cc1,0%,0%,?,13%,0%,?
CCN(CC)S(=O)(=O)c1ccc(OC)c(NC(=O)c2ccc(-n3cncn3)c([N+](=O)[O-])c2)c1,.,8%,-8%,-19%,-1%,?
COc1ccc(OC)c(CNC(=O)Cc2c(C(=O)O)[nH]c3ccccc23)c1,5%,-20%,9.3µM*,3%,-1%,1%

# Screening results deposited in PubChem BioAssay by National Center for Advancing Translational Sciences (NCATS).
